Consider five compounds from PubChem BioAssay.

The source made the active and inactive calls.

In assay [1] the test system is Plasmodium falciparum Sir2 (PF13_0152, Sir2A). As to the kind of experiment: Plasmodium falciparum Sir2A binding compounds – biochemical, small-molecule microarray, 635 nm fluorescence, primary screen (AID 1098).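 Also: score merges spot fluorescence intensity with its signal-to-noise ratio.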 Particulars: fluorescence 635 nm, higher = more signal.
Assay [2] in a line: probe aDKK1 binding to arrayed compounds – biochemical, biotinylated probe, 635/667 nm fluorescence, primary screen (AID 1099).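 Also: score merges 667nm spot fluorescence with signal to noise across triplicate slides.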 Conditions: small-molecule microarray, higher = more signal.
Assay [3] can be described thus: probe aCHRDL2 binding to arrayed compounds – biochemical, biotinylated probe, 635/667 nm fluorescence, primary screen (AID 1100). Particulars: small-molecule microarray, higher = more signal.
Assay [4] is described as follows: change in splice reporter luminescence, either direction, cell-based, HEK293, spliceosome inhibition project, primary screen (AID 1101).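 Also: HEK293 cells carrying a splicing-competent luciferase reporter gene; test concentration not given here.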 Conditions: HEK293 splicing luciferase reporter, 24 h, higher = more signal, called active from +8 up or from −8 down. A general note: In a reporter assay the amount or activity of a reporter protein is the signal.
The target in assay [5] is Fibroblast growth factor 10 (Homo sapiens) (UniProt O15520). Nature of the assay: compounds binding fibroblast growth factor 10 – biochemical, small-molecule microarray, 635 nm fluorescence, primary screen (AID 1102). Particulars: FGF10 binding, fluorescence 635 nm, higher = more signal.
Assay [6] has as its system glycogen synthase kinase-3 (GSK3A per assay name; protocol says GSK3B). As to the kind of experiment: compounds binding glycogen synthase kinase-3 – biochemical, small-molecule microarray, 635 nm fluorescence, GSK3A, primary screen (AID 1103). Also: the record names both GSK3A and GSK3B. Conditions: fluorescence 635 nm, higher = more signal.
Assay [7] concerns the target Epidermal growth factor receptor (Homo sapiens) (UniProt P00533). As to the kind of experiment: compounds binding epidermal growth factor receptor – biochemical, small-molecule microarray, 635 nm fluorescence, primary screen (AID 1104).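 Also: score merges 667 nm emission intensity with spot signal to noise over triplicate slides.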 Particulars: EGFR binding, higher = more signal.
Assay [8] addresses Follistatin-related protein 3 (Homo sapiens) (UniProt O95633). As to the kind of experiment: compounds binding follistatin-related protein 3 – biochemical, small-molecule microarray, 635 nm fluorescence, primary screen (AID 1105).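 Also: score merges emission near 667 nm and signal to noise per printed spot across three slides.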 Particulars: FSTL3 binding, higher = more signal.
For assay [9], the target named is Dickkopf-related protein 1 (Homo sapiens) (UniProt O94907). As to the kind of experiment: small molecules binding DKK1 protein – biochemical, small-molecule microarray, 635 nm fluorescence scan, primary screen (AID 1106).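 Also: score merges emission near 667 nm with signal to noise over three replicate slides.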 Conditions: higher = more signal.
In assay [10] the test system is Inhibin beta A chain (activin A). As to the kind of experiment: small molecules binding activin A – biochemical, small-molecule microarray, 635 nm fluorescence scan, primary screen (AID 1107).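 Also: mouse activin A protein probed at 4.33 µg/mL on printed slides; score merges bound-protein fluorescence near 667 nm with spot signal-to-noise.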 Conditions: INHBA, higher = more signal.
Assay [11] deals with Human papillomavirus type 1a protein E7 (residues 44-93). Nature of the assay: small molecules binding HPV E7 44-93 – biochemical, small-molecule microarray, residues 44-93, 635 nm fluorescence, primary screen (AID 1108).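 Also: E7 fragment applied at 1 µg/mL in TBST for 1 h at 4 C; score combines spot fluorescence with its signal to noise ratio.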 Particulars: fluorescence 635 nm, higher = more signal.
Assay [12] can be described thus: hepatitis C replication reporter changes, two-sided – Huh7 cells, luciferase reporter, HCV replication inhibitor project, primary screen (AID 1109).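 Also: huh7 hepatoma cells harbouring a luciferase neomycin HCV replicon reporter; luciferase luminescence as measure of HCV replicon replication; test concentration not given here.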 Conditions: Huh7 HCV replicon luciferase reporter, 48 h; higher = more signal.
Assay [13] deals with Left-right determination factor 2 (Homo sapiens) (UniProt O00292). Nature of the assay: small molecules binding LEFTY2 protein – biochemical, small-molecule microarray, 635 nm fluorescence scan, primary screen (AID 1110). Particulars: higher = more signal.
Assay [14] deals with Calmodulin-1 (Homo sapiens) (UniProt P0DP23). As to the kind of experiment: small molecules binding calmodulin-1 with EGTA – biochemical, small-molecule microarray, Cy5-labelled CALM1, profiling panel (AID 1111).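 Also: labelled calmodulin applied in Tris saline Tween buffer holding calcium plus EGTA and DTT.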 Particulars: Cy5-CALM1 binding fluorescence, higher = more signal.
The target is the same in assay [15]. As to the kind of experiment: small molecules binding Ca-loaded calmodulin-1 – biochemical, small-molecule microarray, Cy5-labelled CALM1, plus calcium, artefact control for SMM control-protein annotation, profiling panel (AID 1112).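 Also: score merges spot fluorescence with signal to noise from triplicate slides.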 Conditions: Cy5-CALM1 binding fluorescence, higher = more signal.
Assay [16] in a line: probe aWnt5a binding to arrayed compounds – biochemical, biotinylated probe, 635/667 nm fluorescence, primary screen (AID 1113).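 Also: score merges 667 nm fluorescence intensity with signal-to-noise per printed feature.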 Particulars: small-molecule microarray, higher = more signal.
A short description of assay [17]: probe aShh binding to arrayed compounds – biochemical, biotinylated probe, 635/667 nm fluorescence, primary screen (AID 1114).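 Also: probe is biotin-labelled aShh protein from a stem cell growth factor screen; measures binding of labelled protein to compounds printed on the slide; score merges feature fluorescence at 667 nm with signal-to-noise.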 Particulars: small-molecule microarray, higher = more signal.
The nature of assay [18]: probe aNog binding to arrayed compounds – biochemical, biotinylated probe, 635/667 nm fluorescence, primary screen (AID 1115).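 Also: probe is biotinylated aNog protein used at 0.15 µg/mL for 1 h at 4 C; z-score combines 667 nm fluorescence of each spot with its signal to noise.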 Conditions: small-molecule microarray, higher = more signal.
The target of assay [19] is Torsin-1A-interacting protein 1 (Homo sapiens) (UniProt Q5JTV8). Nature of the assay: compound microarray binding of lysate hLAP1 – cell lysate, small-molecule microarray, COS7 lysate, 635/667 nm fluorescence, primary screen (AID 1116). Conditions: 635 nm fluorescence, higher = more signal.
Assay [20] has as its target Alpha-bungarotoxin (Bungarus multicinctus) (UniProt P60615). Nature of the assay: compounds binding labelled alpha-BTX control protein – biochemical, small-molecule microarray, Alexa647 label, 635/667 nm fluorescence, artefact control for SMM control protein annotation, profiling panel (AID 1117). Particulars: alpha-BTX-A647 binding fluorescence, higher = more signal.

Chain of Alpha-bungarotoxin (Bungarus multicinctus) (P60615 whole entry, looked up): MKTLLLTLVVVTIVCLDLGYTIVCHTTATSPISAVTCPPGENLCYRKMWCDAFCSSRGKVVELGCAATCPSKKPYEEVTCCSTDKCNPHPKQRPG
Chain of Left-right determination factor 2 (Homo sapiens) (O00292 whole entry, looked up): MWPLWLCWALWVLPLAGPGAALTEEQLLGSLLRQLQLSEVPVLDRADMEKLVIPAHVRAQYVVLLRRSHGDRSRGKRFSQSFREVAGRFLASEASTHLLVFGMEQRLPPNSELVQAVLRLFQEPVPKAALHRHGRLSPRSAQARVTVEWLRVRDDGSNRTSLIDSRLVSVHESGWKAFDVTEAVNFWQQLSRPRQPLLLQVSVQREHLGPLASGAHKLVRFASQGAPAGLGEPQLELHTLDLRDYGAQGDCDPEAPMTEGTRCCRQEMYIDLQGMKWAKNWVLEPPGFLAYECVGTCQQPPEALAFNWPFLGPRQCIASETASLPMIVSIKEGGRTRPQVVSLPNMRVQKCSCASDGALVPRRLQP
Chain of Follistatin-related protein 3 (Homo sapiens) (O95633 whole entry, looked up): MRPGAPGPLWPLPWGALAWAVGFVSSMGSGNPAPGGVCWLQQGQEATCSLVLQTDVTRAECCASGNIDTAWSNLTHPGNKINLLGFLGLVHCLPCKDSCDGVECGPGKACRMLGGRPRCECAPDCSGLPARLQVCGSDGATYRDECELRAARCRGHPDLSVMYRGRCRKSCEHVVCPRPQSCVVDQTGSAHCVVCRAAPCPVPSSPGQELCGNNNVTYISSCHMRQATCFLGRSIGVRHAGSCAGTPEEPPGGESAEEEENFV
Chain of Fibroblast growth factor 10 (Homo sapiens) (O15520 whole entry, looked up): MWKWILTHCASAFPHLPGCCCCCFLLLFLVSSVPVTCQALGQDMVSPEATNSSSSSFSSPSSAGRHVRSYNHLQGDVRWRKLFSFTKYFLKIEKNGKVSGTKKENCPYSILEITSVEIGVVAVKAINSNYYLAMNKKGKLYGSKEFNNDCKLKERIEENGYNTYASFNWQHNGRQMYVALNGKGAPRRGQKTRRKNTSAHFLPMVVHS
Chain of Torsin-1A-interacting protein 1 (Homo sapiens) (Q5JTV8 whole entry, looked up): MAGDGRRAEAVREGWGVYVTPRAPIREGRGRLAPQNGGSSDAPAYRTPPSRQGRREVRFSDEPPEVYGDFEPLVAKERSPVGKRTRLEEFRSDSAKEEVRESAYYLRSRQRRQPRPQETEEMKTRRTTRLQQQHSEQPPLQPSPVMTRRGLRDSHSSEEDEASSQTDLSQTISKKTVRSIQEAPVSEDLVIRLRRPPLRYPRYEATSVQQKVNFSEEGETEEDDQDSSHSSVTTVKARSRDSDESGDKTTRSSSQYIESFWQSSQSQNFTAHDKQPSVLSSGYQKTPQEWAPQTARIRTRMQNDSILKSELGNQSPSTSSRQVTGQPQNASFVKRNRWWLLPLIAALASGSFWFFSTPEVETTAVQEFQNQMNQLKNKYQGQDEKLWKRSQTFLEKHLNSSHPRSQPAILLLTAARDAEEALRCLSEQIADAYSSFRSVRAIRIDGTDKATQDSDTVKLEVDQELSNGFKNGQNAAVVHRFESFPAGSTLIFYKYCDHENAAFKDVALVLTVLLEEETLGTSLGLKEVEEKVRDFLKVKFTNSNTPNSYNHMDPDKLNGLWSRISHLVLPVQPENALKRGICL
Chain of Epidermal growth factor receptor (Homo sapiens) (P00533 whole entry, looked up): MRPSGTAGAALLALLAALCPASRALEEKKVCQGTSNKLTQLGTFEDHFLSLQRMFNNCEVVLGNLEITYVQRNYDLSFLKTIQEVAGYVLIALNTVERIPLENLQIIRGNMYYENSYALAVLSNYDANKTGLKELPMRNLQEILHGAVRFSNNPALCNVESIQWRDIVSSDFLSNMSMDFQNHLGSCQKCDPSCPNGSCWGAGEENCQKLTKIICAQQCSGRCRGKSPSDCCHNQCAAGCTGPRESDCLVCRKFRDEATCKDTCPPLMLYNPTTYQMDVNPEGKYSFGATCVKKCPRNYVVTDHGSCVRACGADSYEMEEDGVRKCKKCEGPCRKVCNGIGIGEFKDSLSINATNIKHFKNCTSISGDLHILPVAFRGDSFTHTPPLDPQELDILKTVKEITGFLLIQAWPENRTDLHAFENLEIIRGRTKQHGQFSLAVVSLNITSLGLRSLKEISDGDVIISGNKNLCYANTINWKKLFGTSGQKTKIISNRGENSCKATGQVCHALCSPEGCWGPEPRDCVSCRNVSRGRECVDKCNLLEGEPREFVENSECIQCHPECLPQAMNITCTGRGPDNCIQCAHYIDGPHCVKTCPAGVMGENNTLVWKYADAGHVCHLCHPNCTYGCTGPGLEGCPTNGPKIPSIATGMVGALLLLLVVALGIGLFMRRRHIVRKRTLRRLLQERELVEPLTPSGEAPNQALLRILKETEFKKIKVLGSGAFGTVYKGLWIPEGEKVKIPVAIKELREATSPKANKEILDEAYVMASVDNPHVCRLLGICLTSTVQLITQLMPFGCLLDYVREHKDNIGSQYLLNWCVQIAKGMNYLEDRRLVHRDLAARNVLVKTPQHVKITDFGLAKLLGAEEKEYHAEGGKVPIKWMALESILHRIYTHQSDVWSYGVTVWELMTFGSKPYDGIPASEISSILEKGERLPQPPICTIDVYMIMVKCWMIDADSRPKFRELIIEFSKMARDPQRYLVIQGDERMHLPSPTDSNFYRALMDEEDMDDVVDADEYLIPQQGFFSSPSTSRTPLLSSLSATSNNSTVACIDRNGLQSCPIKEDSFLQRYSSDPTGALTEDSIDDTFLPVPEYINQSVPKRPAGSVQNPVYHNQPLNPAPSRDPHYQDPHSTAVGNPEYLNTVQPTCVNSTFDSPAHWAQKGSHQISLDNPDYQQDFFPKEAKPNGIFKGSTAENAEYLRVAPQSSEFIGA
Chain of Dickkopf-related protein 1 (Homo sapiens) (O94907 whole entry, looked up): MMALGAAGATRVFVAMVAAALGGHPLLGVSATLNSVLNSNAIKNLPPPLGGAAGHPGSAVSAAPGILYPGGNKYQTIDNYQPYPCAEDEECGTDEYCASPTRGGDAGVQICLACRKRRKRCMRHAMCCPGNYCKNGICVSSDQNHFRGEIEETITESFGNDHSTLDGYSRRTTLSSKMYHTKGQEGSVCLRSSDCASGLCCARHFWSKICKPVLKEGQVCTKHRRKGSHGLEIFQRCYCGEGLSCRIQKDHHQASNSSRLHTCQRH

For the compound `C=C(/C(=C/C[C@H](OC(C)=O)c1cccc(OCCO)c1)c1cc(C(=O)OC)ccc1OC)C(C)C`, the composite z-score was 0.86 in assay [1]; -0.0559 in [2]; 0.132 in assay [3]; 0.306 in assay [5]; -0.116 in assay [6]; -0.805 in [7]. In addition, the composite z-score in assay [8] is -0.948; in assay [9] it was -0.316; in assay [10], 0.576; in assay [11], -0.0954; in assay [13], -0.516; in assay [14], -1. The composite z-score is -0.551 in assay [15]; -0.124 in assay [16]; -0.0337 in assay [17]; 0.209 in assay [18]; 0.19 in assay [19]; -1.33 in assay [20]. For the same compound, the z-score in assay [4] is -0.846 (inactive); in assay [12], -0.556.

With `O=C1c2ccccc2[C@](Cc2ccccc2I)(C(=O)O)[C@H](c2ccc(CO)cc2)N1Cc1ccccc1Cl`, the composite z-score in assay [1] is 0.96; in [2], 0.815; in assay [3], 1.06; in assay [5], 0.235; in [6], -0.0679; in assay [7] it was -0.197. The composite z-score was 0.521 in [8]; 0.697 in assay [9]; 0.623 in assay [10]; 1.15 in assay [11]; -0.0287 in assay [13]; 1.56 in assay [14]. The composite z-score in assay [15] was 0.586; in assay [16] it was -0.163; in assay [17], -0.189; in assay [18], 0.195; in assay [19], 0.957; in [20], 2.29. The z-score in [4] was 0.0252 (inactive); in assay [12], -0.219.

For `CC(C)[Si](C#C[Si](C(C)C)(C(C)C)C(C)C)(O[C@H](C)c1cn([C@H](C)c2ccccc2)nn1)C(C)C`, the composite z-score in assay [1] turned out to be 0.366; in [2], 0.106; in [3], 0.351; in assay [5] it was 0.597; in assay [6], 0.339; in assay [7], 0.292. Besides, the composite z-score was 0.806 in assay [8]; 0.538 in assay [9]; -0.269 in assay [10]; 0.946 in [11]; 0.188 in [13]; 0.242 in assay [14]. Moreover, the composite z-score is -0.479 in assay [15]; -0.131 in assay [16]; -0.138 in [17]; 0.444 in [18]; 0.245 in assay [19]; 0.833 in assay [20]. The z-score is -1.8 (inactive) in [4] and 0.0537 in assay [12].

Turning to `O=C(NC1CC1)[C@@H]1c2ccccc2C(=O)N(Cc2ccccc2C(F)(F)F)[C@H]1c1ccc(CO)cc1`, the composite z-score was found to be 0.271 in assay [1]; 0.561 in assay [2]; 0.341 in [3]; 0.554 in assay [5]; 1.27 in [6]; 0.388 in [7]. The composite z-score amounted to 0.471 in [8]; 0.113 in [9]; 0.708 in assay [10]; 1.06 in assay [11]; 0.319 in [13]; 0.64 in assay [14]. Further, the composite z-score in assay [15] was 0.585; in assay [16], -0.0977; in assay [17], 0.172; in assay [18], 0.0272; in assay [19], 0.714; in [20] it was 0.353. Besides, the figures for the z-score in assay [4] and in [12] were -0.0246 (inactive) and -0.639, respectively.

Take `COCCCN1C(=O)[C@@]2(Cc3ccccc31)c1ccccc1C(=O)N(Cc1ccccc1Cl)[C@H]2c1ccc(CO)cc1`: the composite z-score was -0.482 in assay [1]; 0.337 in [2]; 0.775 in assay [3]; -0.129 in [5]; -0.542 in assay [6]; -0.406 in [7]. The composite z-score in assay [8] is -0.397; in assay [9], -0.685; in [10] it was 1.04; in assay [11], -0.199; in [13], -0.222; in [14], -0.217. In addition, the composite z-score was -0.12 in assay [15]; 0.0044 in [16]; -0.0066 in assay [17]; 0.206 in [18]; 0.167 in [19]; -0.342 in [20]. The z-score in assay [4] was -0.471 (inactive); in [12] it was -0.326.
